Sampled rows, rich in hits. Any-hit rate of the full collection: about 11%.
HEK cytotox = HEK 293 cell cytotoxicity; HEK 293 viability, ATP luminescence (CellTiter-Glo), 48-72 h; Potency, µM (top dose mostly 115 µM), actives largely listed as inhibitors; hit rate 6.6% among 94,000; AID 1345083; note: nearly all actives have a fitted effect of over 60% in size
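HEK 293 cells at 250 cells/well were exposed to compounds by pintool transfer for 48 or 72 hr at 37 degree Celsius, 5% CO2. Viability was read as ATP-coupled luminescence with CellTiter-Glo after 10 min at room temperature.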
Luciferase inh = Photinus pyralis luciferase inhibition; P08659; purified P. pyralis luciferase, luminescence, biochemical; Potency, µM (titrated, usually from 115 µM), most hits filed as inhibitors; hit rate 2.5% among 76,000; AID 1347043; note: nearly all actives have a fitted effect of over 65% in size
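Purified P. pyralis luciferase (10nM final) in 50mM Tris acetate pH 7.5, 10mM Mg acetate, 0.01% Tween-20, 0.05% BSA with 10uM D-luciferin and 10uM ATP. Compounds titrated qHTS. Luminescence imaged on CCD.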
hNpr1 antagonist = human Npr1 receptor antagonism; P16066; HEK293 hNpr1 GloSensor cGMP, ANP-stimulated luminescence; Potency, µM (top dose mostly 46.3 µM), most hits filed as inhibitors; hit rate 1.6% among 76,000; AID 1347048; calls by dose curve; note: nearly all actives have a fitted effect of over 60% in size
Target sequence (P16066 whole entry, looked up): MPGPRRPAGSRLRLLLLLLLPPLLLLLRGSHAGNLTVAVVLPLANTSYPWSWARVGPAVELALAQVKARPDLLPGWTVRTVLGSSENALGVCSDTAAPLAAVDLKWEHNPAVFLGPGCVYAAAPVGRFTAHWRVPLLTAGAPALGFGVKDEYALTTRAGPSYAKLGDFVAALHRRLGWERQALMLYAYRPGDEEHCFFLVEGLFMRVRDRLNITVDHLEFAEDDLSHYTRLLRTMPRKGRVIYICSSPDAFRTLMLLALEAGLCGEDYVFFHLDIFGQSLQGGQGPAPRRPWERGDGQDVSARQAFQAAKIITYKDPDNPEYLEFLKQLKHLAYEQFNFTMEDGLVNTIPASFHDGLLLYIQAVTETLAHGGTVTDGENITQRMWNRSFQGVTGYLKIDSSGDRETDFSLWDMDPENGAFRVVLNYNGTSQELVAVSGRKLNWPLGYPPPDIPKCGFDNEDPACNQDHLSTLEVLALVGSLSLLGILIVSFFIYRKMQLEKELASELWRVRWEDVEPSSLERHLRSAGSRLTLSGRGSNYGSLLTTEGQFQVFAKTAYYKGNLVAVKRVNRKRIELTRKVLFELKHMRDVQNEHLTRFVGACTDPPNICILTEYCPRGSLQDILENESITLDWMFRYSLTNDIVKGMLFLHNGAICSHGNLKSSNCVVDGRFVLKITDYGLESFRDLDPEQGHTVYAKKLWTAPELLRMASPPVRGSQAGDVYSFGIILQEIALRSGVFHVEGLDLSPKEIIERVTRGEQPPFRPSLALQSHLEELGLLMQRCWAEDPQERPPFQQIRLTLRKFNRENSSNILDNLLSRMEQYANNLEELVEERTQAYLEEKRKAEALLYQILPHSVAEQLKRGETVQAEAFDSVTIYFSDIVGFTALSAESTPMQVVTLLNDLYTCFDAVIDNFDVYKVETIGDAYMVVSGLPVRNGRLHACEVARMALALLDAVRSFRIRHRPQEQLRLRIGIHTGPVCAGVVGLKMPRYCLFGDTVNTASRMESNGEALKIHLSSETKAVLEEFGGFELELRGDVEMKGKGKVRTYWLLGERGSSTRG
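Compound pre-incubated 30 min at room temperature on GloSensor-loaded HEK293 cells stably carrying hNpr1 and the pGS-40F cGMP biosensor. Stimulation uses hNppA at 0.1 nM final; luminescence is taken at baseline and 20 min post-agonist.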
NIH3T3 tox = cytotoxic compounds in NIH 3T3 cells; NIH 3T3 viability, CellTiter-Glo ATP luminescence, 48-72 h; Potency, µM (titrated, usually from 96.7 µM), actives largely listed as inhibitors; hit rate 4.3% among 94,000; note: nearly all actives have a fitted effect of over 55% in size
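Cytotoxicity is measured as loss of cellular ATP: NIH 3T3 cells (400/well) are exposed to compound for 48 or 72 hr at 37 °C, then CellTiter-Glo luminescence is imaged after 10 min at room temperature.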
Hits are given with their value. Unless noted, calls come from the whole dose curve; as a rule, active = well fitted curve in the direction sought with a large enough effect; inconclusive = small, poorly fitted or top-dose-only effect, or another doubt; inactive = no such curve, though single readings can be large; an effect the other way counts as inactive or inconclusive.

What do the screens show for `CN(c1ccccc1)c1cc(=O)c2ccnc(-c3ccncc3)c2o1`?
HEK cytotox: inactive; Luciferase inh: inactive; hNpr1 antagonist: inactive; NIH3T3 tox: 25µM

What do the screens show for `CN(Cc1ccccc1)C(=O)C[C@@H]1CCNC[C@@H]1Cc1cc(COc2ccccc2)on1`?
HEK cytotox: 50µM; Luciferase inh: inactive; hNpr1 antagonist: inactive; NIH3T3 tox: 28µM

What do the screens show for `CCC(=O)N1CCc2c(C(=O)NCC(C)C)cccc21`?
HEK cytotox: inactive; Luciferase inh: inactive; hNpr1 antagonist: inactive; NIH3T3 tox: inactive

What do the screens show for `Cc1ccc(-c2cccc(CN3CCCC3C(=O)N3CCCCC3)c2)cc1Cl` (centres undefined)?
HEK cytotox: 31.6µM; NIH3T3 tox: 31.6µM

How did COc1ccc(CCNC(=O)C2CCc3nnc(-c4cccc(C(F)(F)F)c4)n32)cc1 (centres undefined) do in these assays?
HEK cytotox: inactive; NIH3T3 tox: inactive

Results for CCN(CCCNC(=O)C1Cn2cccc2C(=O)N1C)c1ccccc1 (centres undefined) ?
HEK cytotox: inactive; NIH3T3 tox: inactive

How did COc1ccc(CCC(=O)N2CCC3(CC2)NC(=O)N(c2ccc(F)cc2)N3)cc1 do in these assays?
HEK cytotox: inconclusive; Luciferase inh: inactive; hNpr1 antagonist: inactive; NIH3T3 tox: inconclusive

Results for CCN1CCN(C(=O)c2ccc3nnc(Cc4ccco4)n3c2)CC1 ?
HEK cytotox: inactive; NIH3T3 tox: inactive

What do the screens show for `COc1cccc(-c2cc(-c3ccccc3)nc3c(C)noc23)c1`?
HEK cytotox: inconclusive; Luciferase inh: inactive; hNpr1 antagonist: inactive; NIH3T3 tox: inconclusive

How did Cc1cccc(NC(=O)Cn2c(=O)n(-c3ccccc3)c(=O)c3c2cc(C)n3C)c1 do in these assays?
HEK cytotox: inactive; Luciferase inh: inactive; hNpr1 antagonist: inactive; NIH3T3 tox: inactive

What do the screens show for `CC(C)CCN(C1CCOCC1)C1CCN(Cc2ccc[nH]2)CC1`?
HEK cytotox: inconclusive; Luciferase inh: inactive; hNpr1 antagonist: inactive; NIH3T3 tox: inactive

Results for Fc1ccccc1-c1cnc2n[nH]c(-c3ccccc3)c2n1 ?
HEK cytotox: 112µM; Luciferase inh: inactive; hNpr1 antagonist: inactive; NIH3T3 tox: 89.1µM

How did Cc1ccc(CN2CCCCCCNC(=O)CC2c2ccccc2)s1 (centres undefined) do in these assays?
HEK cytotox: 39.8µM; Luciferase inh: inactive; hNpr1 antagonist: inactive; NIH3T3 tox: inconclusive

How did Cc1cc(-c2cnc3n[nH]c(-c4ccccc4)c3n2)ccn1 do in these assays?
HEK cytotox: inconclusive; Luciferase inh: inactive; hNpr1 antagonist: inactive; NIH3T3 tox: inconclusive

How did COc1cc(CNc2nc(-c3c(C)noc3C)cc3cc(CN(C)C)oc23)cc(OC)c1 do in these assays?
HEK cytotox: inconclusive; Luciferase inh: inactive; hNpr1 antagonist: inactive; NIH3T3 tox: inconclusive

Results for COc1ccc(-c2nc(N3CCOC[C@H]3C)cc3c2CN(C(C)C)C3=O)cc1 ?
HEK cytotox: 112µM; Luciferase inh: inactive; hNpr1 antagonist: inactive; NIH3T3 tox: 79µM

Results for O=C(Nc1ccc2c(c1)OCO2)C1CN(S(=O)(=O)c2cccnc2)CC12CCCCC2 (centres undefined) ?
HEK cytotox: inactive; Luciferase inh: 39.8µM; hNpr1 antagonist: inactive; NIH3T3 tox: inactive

How did C=CCOc1c(OC)ccc2c1CN(Cc1ccccc1)C(=O)CCN2CC(O)COc1ccc(OC)cc1 (centres undefined) do in these assays?
HEK cytotox: inconclusive; NIH3T3 tox: 39.8µM

Results for COC(=O)CNC(=O)c1cn2cc(-c3ccc(OC)cc3)sc2n1 ?
HEK cytotox: inactive; NIH3T3 tox: inconclusive

What do the screens show for `COc1ccc2ccc(OCc3nc(C(=O)N(C)CC(C)O)co3)cc2c1` (centres undefined)?
HEK cytotox: inconclusive; Luciferase inh: inactive; hNpr1 antagonist: inconclusive; NIH3T3 tox: inconclusive

How did O=C(c1ccccc1)N1CCc2nc(-c3ccc(Cl)cc3)nc(-c3ccccc3)c2C1 do in these assays?
HEK cytotox: 22.4µM; Luciferase inh: inactive; hNpr1 antagonist: inactive; NIH3T3 tox: inconclusive

How did O=C(NCC1CCCCC1)c1nc2sccn2c1-c1ccccc1 do in these assays?
HEK cytotox: inconclusive; NIH3T3 tox: 28.2µM

How did Cc1cc(=O)n(CC(=O)Nc2ccc(Cl)cc2)c(N2CCC(C)CC2)n1 do in these assays?
HEK cytotox: 39.8µM; Luciferase inh: inactive; hNpr1 antagonist: inactive; NIH3T3 tox: inconclusive

Results for COc1ccc(-c2cc(C[C@H]3CNCC[C@H]3CC(=O)NCc3ccccc3)no2)cc1 ?
HEK cytotox: 89µM; Luciferase inh: inactive; hNpr1 antagonist: inactive; NIH3T3 tox: 112µM

How did O=C1Nc2ccccc2CC12CCN(Cc1ccccc1C(F)(F)F)C2 (centres undefined) do in these assays?
HEK cytotox: inconclusive; Luciferase inh: inactive; hNpr1 antagonist: inactive; NIH3T3 tox: inconclusive

Results for O=[S+]([O-])(c1ccccc1)N1CCN(Cc2ccccc2-c2cccnc2)CC1 ?
HEK cytotox: 35.5µM; NIH3T3 tox: inconclusive

What do the screens show for `CCOC(=O)[C@H]1C[C@]2(CCCCN(CCOC(C)=O)C2=O)N(C(=O)c2ccccc2)[C@H]1c1ccco1`?
HEK cytotox: inactive; NIH3T3 tox: inconclusive

What do the screens show for `COc1ccc(C2(C(=O)N3CCc4nn(Cc5ccccc5)c(=O)n4CC3)CC2)cc1`?
HEK cytotox: inactive; NIH3T3 tox: inactive

Results for Oc1ccccc1CN1CCNc2cnc(-c3ccccc3)cc2C1 ?
HEK cytotox: 63µM; Luciferase inh: inactive; hNpr1 antagonist: inconclusive; NIH3T3 tox: inconclusive

Results for Cc1ccc(-c2cccc(CN3CCCC3C(=O)NCc3ccccc3Cl)c2)cc1Cl (centres undefined) ?
HEK cytotox: 44.7µM; NIH3T3 tox: inconclusive

What do the screens show for `O=[S+]([O-])(c1ccc(Br)cc1)c1nnn2c1nc(N1CCCCC1)c1ccccc12`?
HEK cytotox: inactive; NIH3T3 tox: inactive

What do the screens show for `O=C1CC2(CCN(Cc3cccc4ccccc34)CC2)Oc2ccccc21`?
HEK cytotox: 35µM; Luciferase inh: inactive; hNpr1 antagonist: inactive; NIH3T3 tox: inconclusive

How did Cc1noc(C)c1Cc1c(C(=O)N2CCC(c3nc(C(=O)N4CCOCC4)c(C)o3)CC2)noc1C do in these assays?
HEK cytotox: inactive; NIH3T3 tox: inactive

Results for CCCn1cc(CNC(=O)c2ccc3c(c2)n(CC)c(=O)c2ccnn23)c(C)n1 ?
HEK cytotox: 79.4µM; Luciferase inh: inactive; hNpr1 antagonist: inactive; NIH3T3 tox: inconclusive

How did CCCCC1CN(c2cccc(-c3ccccc3)c2)C(=O)CN1C(=O)c1ncoc1C (centres undefined) do in these assays?
HEK cytotox: inconclusive; Luciferase inh: inactive; hNpr1 antagonist: inactive; NIH3T3 tox: inconclusive

How did CN(C)Cc1ccc(-c2cc3c(ccn3C)c(C(=O)NCc3cccnc3)n2)cc1 do in these assays?
HEK cytotox: inconclusive; Luciferase inh: inactive; hNpr1 antagonist: inactive; NIH3T3 tox: inconclusive

How did O=C(NCc1ccc(F)cc1)c1ccc2nnc(-c3cccc(C(F)(F)F)c3)n2c1 do in these assays?
HEK cytotox: 39.8µM; NIH3T3 tox: inconclusive

Compound activity from PubChem.
